Source: PubChem (National Center for Advancing Translational Sciences (NCATS))
TDP-43 tox inh – TDP-43 toxicity inhibition in yeast; yeast TDP-43 toxicity rescue, BacTiter-Glo growth, 24 h; Potency, µM (highest dose often 46.1 µM), most hits filed as activators; AID 1347073; 0.45% of 45,000 active; active = well fitted activation curve with a large enough effect; also: 0% is about no effect; nearly all actives have a fitted effect of over 55% in size
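TDP-43-expressing yeast, pregrown in raffinose, seeded at OD600 0.02 in galactose medium with compound for 24 hr at 30 deg C. Growth read by BacTiter-Glo luminescence, so rescue of toxicity appears as activation.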
Starred values were filed as active, the others as inactive; i = inactive. This is one part of a sample in which hits are shown more often than they occur. Potency is read from the fitted curve at half-maximal effect.

SMILES	TDP-43 tox inh
CC1(C)O[C@H]2[C@@H](O1)[C@@H](C(=O)Nc1cc(F)ccc1F)O[C@@H]1OC(C)(C)O[C@@H]12	i
O=C(NC(=S)NNC(=O)[C@H]1C[C@@H]1c1ccccc1)c1cccc(F)c1	13µM*
COCCn1c(-c2ccc(Cl)cc2Cl)nc2c(c(=O)c3ccccc3n2C)c1=O	i
COc1ccc(-n2nc(C(=O)NCC(=O)N3CCN(Cc4ccccc4)CC3)c3ccccc3c2=O)cc1OC	i
O=C(Nc1ccc(N2CCOCC2)cc1)c1ccc(Br)o1	i
CCc1ccc2nc(NC(=O)CCCc3cccs3)sc2c1	i
